Source: PubChem BioAssay (NCI)
The panel holds about 83,000 compounds, 20% with a hit somewhere; the sample as a whole holds those more often.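 Single-concentration screen, 48 h exposure, 96-well plates. Endpoint: percent growth. Below 10 = active.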 Unmarked numbers belong to inactive results. Active and inactive are the calls of the source.

Legend:
Assay in all cases: NCI-60 one-dose screen, 48 h (100 = growth as untreated, 0 = no growth, -100 = all killed)
HCT-15 colon = conditions: 10 µM
SNB-75 CNS = conditions: 10 µM
SNB-19 CNS = conditions: 10 µM
PC-3 prostate = conditions: 10 µM
SK-MEL-5 melanoma = conditions: 10 µM
UACC-62 melanoma = conditions: 10 µM unless noted
SK-MEL-28 melanoma = conditions: 10 µM
LOX IMVI melanoma = conditions: 10 µM
HT29 colon = conditions: 10 µM
U251 CNS = conditions: 10 µM

SMILES	growth (HCT-15 colon)	growth (SNB-75 CNS)	growth (SNB-19 CNS)	growth (PC-3 prostate)	growth (SK-MEL-5 melanoma)	growth (UACC-62 melanoma)	growth (SK-MEL-28 melanoma)	growth (LOX IMVI melanoma)	growth (HT29 colon)	growth (U251 CNS)
COC(=O)Nc1cccc(Cl)c1OC	96.4%	99%	112%	103%	100%	111%	114%			
Cc1nc2c(ccc3ccccc32)s1	110%	108%	107%	99.7%	112%	107%	105%	98.4%		
COc1cc(C2NC(=O)C(C#N)=C(Nc3cccc(C)c3)S2)ccc1O (stereo not drawn)		89.6%	102%	97.6%	101%	97.8%	103%	99.1%	107%	103%
CNc1nc(NC)c2cn[nH]c2n1	101%	91.1%	106%	91.9%	97.8%	102%	115%	98.3%		
CC1(C)N=C(N)N=C(N)N1c1cccc(Br)c1		58.6%	44.9%	38.5%	26.7%	30.2%	72.5%	20.2%	28.4%	32.9%
O=C(c1ccc(Cl)cc1)c1ccccc1Cl	95.8%	100%	85.1%	93.4%	94.5%	87.7%	129%			98.3%
OCc1cccc2ccccc12	101%	86.3%	113%		118%	112%	111%	102%		108%
CCN(CC)CCNc1ccc(CO)c2sc3ccccc3c(=O)c12	27.2%		43.2%	46.1%		30.6%		28%		32.4%
Nc1ccc(NC(=O)c2cccc(N)c2)cc1			94.8%	82.9%	103%	96.5%	104%	89.9%	105%	96.2%
CCOC(=O)c1ccc(Nc2sc(C(=O)c3cccc([N+](=O)[O-])c3)c(N)c2C#N)cc1			48.8%	31.1%	10.9%	28.6%	63.1%	39.5%		11.5%
COc1cccc(Sc2ccc([N+](=O)[O-])c3no[n+]([O-])c23)c1		31.8%	83.3%	59.4%	88.9%	53.2%	55%	28.9%	30.2%	
COc1cc2cc(OC(C)=O)c3cc4c(cc3c2c(OC)c1OC)OCO4			105%	94.7%	99.5%		105%	94.9%	101%	103%
CC(=O)C1CCCCC1		87.1%	100%	96.8%	99.9%	103%	102%	99.9%	104%	
CCOC(=O)CNN		94.7%	100%	99.3%	90.5%		115%	90.6%	105%	95.7%
COC(=O)c1ccc(C(C)C)cc1		103%	103%	90.6%	104%	99.4%	110%	95%	107%	98.6%
S=c1sc2ccccc2n1CN1CCCCC1		77.6%	104%	77.2%	104%		106%	84.5%	101%	104%
O=[N+]([O-])c1ccc(/C=C/C=C/c2ccccc2)c(Cl)c1		94.2%	99.7%	94.1%	101%	96.6%	106%	98%	90.3%	92%
CCCCNC(=O)C(=O)NCCCC		116%		105%	100%	92.6%	112%	102%		114%
CC(=O)Cc1ccc(-c2ccccc2)cc1			101%	97.1%	98.7%	87.5%	114%	100%	111%	98.3%
CC(C)CCCC(=O)O		95.4%	101%	94.8%	97.2%	107%	99%	105%	104%	103%
CCCCCCCCCCCCCCCCC1CC(=O)OC1=O (stereo not drawn)		101%	105%	98.9%	103%	102%	105%		109%	
O=[N+]([O-])c1cccc2nsnc12			98.4%	97.3%	94.9%	105%	114%	99.7%	105%	104%
CCCCOC(OCCCC)c1ccccc1		88.9%	95.4%	98.7%	103%	97.2%	107%	92.7%	102%	109%
O=C(N/N=C\c1cc(Br)cc(Br)c1O)N/N=C/c1cc(Br)cc(Br)c1O			68.2%	-1.34% (active)	45.3%		81.9%	50.5%	105%	46.1%
COc1ccc(C(O)c2ccccc2)cc1 (stereo not drawn)		96.1%	105%	94.7%	99.3%	95.3%	105%	86.2%	105%	94.1%
CCCC[P+](c1ccccc1)(c1ccccc1)c1ccccc1		53.5%	55.3%	26.8%	16.1%	44.3%	69.1%	41%	40.9%	30.1%
